Screening results deposited in PubChem BioAssay by National Center for Advancing Translational Sciences (NCATS).
Pf growth 96h – Primary qHTS for delayed death inhibitors of the malarial parasite plastid, 96 hour incubation; P. falciparum luciferase reporter growth, 96 h; Potency, µM (top dose mostly 28.7 µM), without a hit: at the highest dose activity change, negative = inhibition, most hits filed as inhibitors; 6.9% of 320,000 active; AID 504834, 2011; also: potency is read from the fitted curve at half-maximal effect; % is scaled to controls: 0 for no effect and ±100 for the full control effect
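Compounds incubated with erythrocytes infected by luciferase-expressing P. falciparum (2% hematocrit, 0.05% parasitemia final) for 96 hours, 37 C in 5% CO2. Growth inhibition scored as decreased luciferase luminescence.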
Cycloheximide cs – Cycloheximide Counterscreen for Small Molecule Inhibitors of Shiga Toxin | 12% of 300,000 active | max response, % | cell reporter, cycloheximide protein synthesis inhibition counterscreen | AID 2314, 2010; in the data active = max response mostly above about 13%, no sharp cut-off; inactive = mostly below about 14%; also: read at 38.3 µM for the half of the compounds with a filed dose; 0% is about no effect
Pf growth 48h – Primary qHTS for delayed death inhibitors of the malarial parasite plastid, 48 hour incubation. Potency, µM (top dose mostly 28.7 µM), without a hit: at the highest dose activity change, negative = inhibition, usual class: inhibitors. P. falciparum luciferase growth in erythrocytes, 48 h. 5.9% of 310,000 active. AID 504832, 2011; also: potency is read from the fitted curve at half-maximal effect; % is scaled to controls: 0 for no effect and ±100 for the full control effect
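Luminescence readout; reporter = integrated firefly luciferase in P. falciparum. RBC culture at 2% hematocrit, 0.1% parasitemia final, 37 C/5% CO2; decreased signal taken as growth inhibition.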
HCMV antiviral – qHTS Assay for inhibitors of the human cytomegalovirus (HCMV). HFF cells, HCMV-luciferase reporter, 72 h; active compounds read low. activity change, negative = inhibition, % at 57.5 µM. 4.5% of 410,000 active. AID 1259415, 2018; in the data active = activity change below about -60%; inconclusive = no clear call, values can overlap the other calls; inactive = above about -39%; also: % is scaled to controls: 0 for no effect and ±100 for the full control effect
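Luciferase read-out from HCMV-luciferase-infected HFFs (MOI 1 PFU/cell) 72 h post infection at 37C; compounds added after 16 h cell attachment; activity normalized between buffer-only basal and Salinomycin (10uM) inhibitor controls.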
Shiga inhibitor – A qHTS for Small Molecule Inhibitors of Shiga Toxin; Vero cells, Shiga toxin protein synthesis inhibition reporter; inhibition, % at 38.7 µM; 9.2% of 290,000 active; in the data active = inhibition mostly above about 28%, no sharp cut-off; inactive = mostly below about 43%; also: 0% is about no effect
Active calls of the source: *; i = inactive; u = inconclusive; x = no result shown. The list is not random: actives were taken first. Their share in the collection is about 20%. Unless noted, calls follow the shape of the dose curve; as a rule, active = well fitted inhibition curve with a large enough effect; inconclusive = small, poorly fitted or top-dose-only effect, or another doubt; inactive = no such curve, though single readings can be large or run the other way.

SMILES	Pf growth 96h	Cycloheximide cs	Pf growth 48h	HCMV antiviral	Shiga inhibitor
COC(=O)Cn1c(=NC(=O)c2cccc(OC)c2)sc2cc(OC)ccc21	u	10	0%	0	30
Cc1ccc2c(c1)CCCN2CC(=O)Nc1cccc(S(=O)(=O)N2CCCC2)c1	u	x	u	-7	x
NC(=O)c1cc(S(=O)(=O)NCCc2ccc(Cl)cc2)cs1	-10%	-3	u	-30	-3
CCc1ccc(Nc2nc(N3CCOCC3)nc(N3CCOCC3)n2)cc1	9.3µM*	-6	-26%	u	-9
NCCc1ccc(OCc2ccccc2)c(OCc2ccccc2)c1	10µM*	x	u	-94*	x
CCCC(NC(=O)C(C)N1CCN(S(=O)(=O)c2ccccc2)CC1)c1ccccc1 (centres undefined)	10µM*	x	-23%	8	x
CCOc1ccccc1OCCCC(=O)N(CC)CC(=O)Nc1ccc(NC(C)=O)cc1	10%	x	-6%	-13	x
COc1ccc(CC2(CO)CCN(C(C)Cc3ccc(Cl)cc3)CC2)cc1 (centres undefined)	8%	1	12µM*	-9	-8
Fc1ccc(NC(=S)NCCc2ccccc2)c(F)c1F	-6%	35*	u	-74*	109*
C/C(=N\Nc1cc(-c2ccccc2)nc(-c2ccccc2)n1)c1ccc(O)c(C)c1	0%	20*	u	-64*	73*
Cc1ccc(NC(=O)CSc2nc3c(sc4ccccc43)c(=O)n2CCCC(=O)NC2CCCC2)cc1C	x	x	x	-6	x
O=[N+]([O-])c1ccc(Nc2nc(NC3CCCCC3)nc(N3CCCC3)n2)cc1	u	12	u	-73*	35
Cc1cc2c(cc1C)CSC(c1ccc3ccccc3c1O)SC2	u	11	9.3µM*	15	-2
CCCCC(c1nnnn1C1CCCC1)N1CCN(C2CCCC2)CC1 (centres undefined)	u	32*	u	-16	-20
COc1cccc(-c2cc3c(Nc4cccc(NC(C)=O)c4)nccc3n2C)c1	x	x	x	-19	x
CC(C)CC(NC(=O)OC(C)(C)C)c1cn([C@@H](Cc2ccc(O)cc2)C(=O)N2CCN(C(=O)OC(C)(C)C)CC2)nn1 (some centres undefined)	4.7µM*	-2	u	34	-9
COC(=O)c1ccc(NC(=O)C(=O)N2CCCC2)cc1	x	38	179%	76	76*
O=C(Cc1ccc(Cl)cc1)Nc1ccc2oc(-c3ccc(F)cc3)nc2c1	x	x	x	-9	x
COc1ccc(CNC(=O)c2cccn2-c2nnc(N3CCCCC3)s2)c(OC)c1	x	x	x	0	x
Fc1cccc(Cl)c1CSc1ncn[nH]1	x	-4	0%	5	-10
C=C(C)c1cccc(C(C)(C)NC(=O)Nc2ncccn2)c1	8.3µM*	-3	u	8	31
CC(C)(C)c1ccc(C(=O)OCCN2CCCCC2)cc1	5.9µM*	22*	27%	u	55*
COc1ccc(C(=O)NCCCOC(=O)c2ccc(OC)cc2)cc1	u	-3	-14%	-8	-9
CCC(=O)CCC(=O)c1ccc2ccccc2c1	35%	55*	62%	51	125*
CCc1noc(C)c1C(=O)N1CCCSC1=Nc1ccccc1C(C)C	6.6µM*	x	15µM*	u	x
SMILES	Pf growth 96h	Cycloheximide cs	Pf growth 48h	HCMV antiviral	Shiga inhibitor
COc1ccc(-c2coc3cc(OC)cc(O)c3c2=O)cc1	114%	52*	85%	91	51*
Cn1c(=O)n(CC(=O)O)c(=O)c2c1nc1n2CCCN1CCc1ccccc1	u	-2	-14%	-13	-6
CCOCCn1cnc2sc(C(=O)NCC(=O)OCC)c(C)c2c1=O	3%	23*	23%	51	32*
Cc1ccc(N(C)C(=O)c2cc(S(=O)(=O)N3CCOCC3)cn2C)cc1	x	x	x	-22	x
COc1cc2nc(SCc3ccc(C(F)(F)F)cc3)n(Cc3cccs3)c(=N)c2cc1OC	0%	-1	u	-7	-12
COc1ccc(-c2cnnn2-c2ccc([N+](=O)[O-])cc2)cc1	u	11	u	22	38
COc1ccc(NC(=O)CSCC(=O)Nc2nnc(CC(C)C)s2)cc1	-3%	x	1%	-19	x
OC1CCCN(C(=S)Nc2ccc(SC(F)F)cc2)C1 (centres undefined)	114%	27*	60%	34	34*
Cc1occc1-c1nnc(SCC(=O)c2ccc(F)cc2)n1Cc1ccco1	x	12*	-15%	-10	14
CC(=O)Oc1c(C)c(OC(C)=O)c2c(c1C(C)=O)OC1CC(=O)C(C(C)=O)=C(O)C21C (centres undefined)	12µM*	-2	8.3µM*	-29	-7
COc1ccc(NC(=S)Nc2cc(C(F)(F)F)ccc2F)cc1	204%	-1	26%	u	-4
O=C(c1ccco1)N1CCN(C(=O)c2ccccc2OCc2ccc(Cl)cc2)CC1	-15%	x	u	-10	x
CN1N=C(C(=O)N=c2sc3ccccc3n2C)CCC1=O	x	x	x	0	x
CCN(CC)S(=O)(=O)c1ccc(NC(=O)c2ccc3c(=O)n4c(nc3c2)CCCCC4)cc1	x	x	x	-93*	x
COc1ccccc1CNc1nc2nc(C)c(Cl)c(C)n2n1	x	x	x	6	x
CC(C)C[C@H]1CNC(=S)N1CC1CCCN1C[C@H](CC(C)C)N1C[C@H](Cc2ccc(O)cc2)N(CC2CCCCCC2)C1=S (some centres undefined)	x	x	x	-102*	x
CCC(=O)N/N=c1/sc2ccccc2n1C	u	7	6%	-14	27
C=CCn1c(-c2cccs2)nc2nc3ccccc3nc21	x	30*	19%	57	45*
O=C(/C=C/c1cccs1)Nc1ccncc1	6%	44*	58%	33	63*
Cc1noc(C)c1C(=O)N(C)CC(=O)Nc1ccc(F)c(F)c1F	3%	x	11%	-25	x
C/C(N)=C(/C#N)C(=O)COC(=O)c1ccc(OCC2CCCO2)cc1 (centres undefined)	-3%	22*	29%	-32	50*
CC(C)c1nc2sc3c(NCc4ccccc4)ncnc3c2c2c1COC(C)(C)C2	9.3µM*	1	x	21	-1
COc1ccc(C(=O)CSc2ncn[nH]2)cc1OC	-1%	2	16%	68	14
CCOC(=O)C(Cc1ccccc1)C(=O)Nc1ccc(NC(=O)C(Cc2ccccc2)C(=O)OCC)cc1 (centres undefined)	105%	6	10%	5	5
CCN(C(=O)c1cc2c(=O)n3ccccc3nc2s1)C1CCCCC1	20%	18	u	22	44*
